Assay [1] addresses T1, Serine/threonine-protein kinase D2 (Homo sapiens) (UniProt Q9BZL6).
T1 sequence (whole entry): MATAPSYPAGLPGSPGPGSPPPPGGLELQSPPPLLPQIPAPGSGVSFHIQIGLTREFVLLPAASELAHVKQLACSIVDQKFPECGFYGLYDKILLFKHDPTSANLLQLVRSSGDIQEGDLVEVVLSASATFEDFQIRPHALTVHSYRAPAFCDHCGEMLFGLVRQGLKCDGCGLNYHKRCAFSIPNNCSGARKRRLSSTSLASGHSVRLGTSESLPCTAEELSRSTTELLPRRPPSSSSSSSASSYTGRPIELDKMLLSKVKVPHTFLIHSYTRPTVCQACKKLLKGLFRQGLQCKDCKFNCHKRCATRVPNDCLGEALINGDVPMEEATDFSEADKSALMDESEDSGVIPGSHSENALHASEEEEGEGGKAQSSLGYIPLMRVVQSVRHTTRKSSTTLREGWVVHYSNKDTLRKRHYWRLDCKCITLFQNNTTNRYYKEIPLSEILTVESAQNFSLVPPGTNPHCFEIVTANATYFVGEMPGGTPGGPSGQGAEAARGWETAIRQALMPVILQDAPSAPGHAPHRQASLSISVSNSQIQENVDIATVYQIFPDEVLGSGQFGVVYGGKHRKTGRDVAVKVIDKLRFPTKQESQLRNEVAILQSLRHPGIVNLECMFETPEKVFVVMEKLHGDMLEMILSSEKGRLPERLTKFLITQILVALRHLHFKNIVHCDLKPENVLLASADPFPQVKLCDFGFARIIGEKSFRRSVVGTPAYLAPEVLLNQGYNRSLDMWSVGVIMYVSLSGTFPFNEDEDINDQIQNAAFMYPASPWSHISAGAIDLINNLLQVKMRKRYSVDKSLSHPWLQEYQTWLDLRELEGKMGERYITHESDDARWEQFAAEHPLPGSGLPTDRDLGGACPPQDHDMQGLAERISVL
The settings on record: at 1 µM.

Assay [2] has as its target T2, Serine/threonine-protein kinase D3 (Homo sapiens) (UniProt O94806).
T2 sequence (whole entry): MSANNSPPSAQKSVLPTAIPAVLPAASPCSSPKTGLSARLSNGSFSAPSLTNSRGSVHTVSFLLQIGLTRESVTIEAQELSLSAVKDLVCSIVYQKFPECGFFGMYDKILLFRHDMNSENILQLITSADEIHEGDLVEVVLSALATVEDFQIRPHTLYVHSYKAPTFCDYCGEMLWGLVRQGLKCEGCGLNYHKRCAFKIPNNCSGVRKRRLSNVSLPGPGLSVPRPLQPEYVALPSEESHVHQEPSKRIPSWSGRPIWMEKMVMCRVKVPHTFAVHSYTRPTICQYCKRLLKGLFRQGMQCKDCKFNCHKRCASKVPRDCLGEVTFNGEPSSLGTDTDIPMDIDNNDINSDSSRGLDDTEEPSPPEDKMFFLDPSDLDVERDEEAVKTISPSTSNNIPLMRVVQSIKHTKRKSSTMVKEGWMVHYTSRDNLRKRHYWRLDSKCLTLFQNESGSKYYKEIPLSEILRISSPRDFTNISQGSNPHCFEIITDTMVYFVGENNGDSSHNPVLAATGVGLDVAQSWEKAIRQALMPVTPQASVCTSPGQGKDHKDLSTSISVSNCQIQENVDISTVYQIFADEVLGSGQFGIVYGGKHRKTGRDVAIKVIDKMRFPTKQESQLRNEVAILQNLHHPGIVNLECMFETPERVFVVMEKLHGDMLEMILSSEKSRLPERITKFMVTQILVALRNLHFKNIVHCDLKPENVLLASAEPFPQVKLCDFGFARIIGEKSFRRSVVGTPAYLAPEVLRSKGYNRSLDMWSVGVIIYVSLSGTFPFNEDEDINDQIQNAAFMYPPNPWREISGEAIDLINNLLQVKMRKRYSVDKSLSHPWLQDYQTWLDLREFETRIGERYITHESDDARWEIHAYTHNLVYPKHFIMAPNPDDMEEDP
As to conditions: at 0.1 µM.

The target of assay [3] is T2, Serine/threonine-protein kinase D3 (Homo sapiens). The settings on record: at 1 µM.
For assay [4], the target named is T3, cGMP-dependent protein kinase 1 (Homo sapiens) (UniProt Q13976).
T3 sequence (whole entry): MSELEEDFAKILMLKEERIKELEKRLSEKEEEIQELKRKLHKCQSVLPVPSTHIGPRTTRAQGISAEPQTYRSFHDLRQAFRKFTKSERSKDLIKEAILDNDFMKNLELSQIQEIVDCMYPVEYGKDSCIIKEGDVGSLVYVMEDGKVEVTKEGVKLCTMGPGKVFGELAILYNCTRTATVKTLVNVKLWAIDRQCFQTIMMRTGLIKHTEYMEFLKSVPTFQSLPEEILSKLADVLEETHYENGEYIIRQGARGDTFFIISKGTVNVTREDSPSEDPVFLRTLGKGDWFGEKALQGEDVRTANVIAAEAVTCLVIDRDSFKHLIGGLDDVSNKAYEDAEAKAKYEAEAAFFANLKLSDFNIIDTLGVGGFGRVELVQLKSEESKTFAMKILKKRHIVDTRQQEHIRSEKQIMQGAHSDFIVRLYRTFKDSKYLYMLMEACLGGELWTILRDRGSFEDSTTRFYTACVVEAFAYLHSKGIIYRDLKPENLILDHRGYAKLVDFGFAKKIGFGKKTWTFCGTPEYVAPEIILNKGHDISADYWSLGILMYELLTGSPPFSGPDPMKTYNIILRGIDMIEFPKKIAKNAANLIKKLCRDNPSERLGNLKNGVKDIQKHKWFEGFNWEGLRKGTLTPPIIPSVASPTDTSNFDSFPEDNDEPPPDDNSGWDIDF
As to conditions: at 0.1 µM.

Assay [5] concerns the target T3, cGMP-dependent protein kinase 1 (Homo sapiens). As to conditions: at 1 µM.
Assay [6] deals with T4, cGMP-dependent protein kinase 2 (Homo sapiens) (UniProt Q13237).
T4 sequence (whole entry): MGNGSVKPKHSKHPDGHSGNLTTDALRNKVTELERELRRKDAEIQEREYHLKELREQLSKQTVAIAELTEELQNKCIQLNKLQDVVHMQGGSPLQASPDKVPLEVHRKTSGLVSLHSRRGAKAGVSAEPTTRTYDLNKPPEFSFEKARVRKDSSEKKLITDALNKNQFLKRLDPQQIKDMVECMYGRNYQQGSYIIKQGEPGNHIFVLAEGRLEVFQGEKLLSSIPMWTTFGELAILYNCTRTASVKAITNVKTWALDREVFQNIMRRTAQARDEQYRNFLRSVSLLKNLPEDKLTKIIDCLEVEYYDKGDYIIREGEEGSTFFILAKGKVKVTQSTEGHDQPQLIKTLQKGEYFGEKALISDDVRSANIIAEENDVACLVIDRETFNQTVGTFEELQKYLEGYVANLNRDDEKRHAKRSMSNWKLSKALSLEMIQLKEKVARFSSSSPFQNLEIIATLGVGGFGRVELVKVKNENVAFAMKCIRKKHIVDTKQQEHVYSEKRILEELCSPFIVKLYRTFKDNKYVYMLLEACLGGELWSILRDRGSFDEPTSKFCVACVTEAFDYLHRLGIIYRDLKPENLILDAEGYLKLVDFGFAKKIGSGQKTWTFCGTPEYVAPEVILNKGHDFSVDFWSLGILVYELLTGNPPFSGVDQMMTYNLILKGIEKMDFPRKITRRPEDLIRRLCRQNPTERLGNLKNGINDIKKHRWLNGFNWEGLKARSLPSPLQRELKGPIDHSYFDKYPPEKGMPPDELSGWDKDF
The settings on record: at 0.1 µM.

Assay [7] concerns the target T4, cGMP-dependent protein kinase 2 (Homo sapiens). The settings on record: at 1 µM.
Assay [8] addresses T5, cAMP-dependent protein kinase catalytic subunit PRKX (Homo sapiens) (UniProt P51817).
T5 sequence (whole entry): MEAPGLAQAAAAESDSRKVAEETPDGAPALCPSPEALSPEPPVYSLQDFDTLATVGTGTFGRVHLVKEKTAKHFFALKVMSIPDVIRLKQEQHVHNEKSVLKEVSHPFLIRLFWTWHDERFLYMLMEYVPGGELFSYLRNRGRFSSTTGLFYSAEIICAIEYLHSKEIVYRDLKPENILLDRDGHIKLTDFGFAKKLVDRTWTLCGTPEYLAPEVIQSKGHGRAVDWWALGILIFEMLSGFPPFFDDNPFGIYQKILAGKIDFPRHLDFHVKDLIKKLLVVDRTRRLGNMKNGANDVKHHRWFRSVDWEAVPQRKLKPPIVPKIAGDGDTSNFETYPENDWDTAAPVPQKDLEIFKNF
The settings on record: at 0.1 µM.

The target in assay [9] is T5, cAMP-dependent protein kinase catalytic subunit PRKX (Homo sapiens). The settings on record: at 1 µM.
Assay [10] concerns the target Rho-associated protein kinase 1 (Homo sapiens) (UniProt Q13464). As to conditions: at 0.1 µM.
The target is the same in assay [11]. As to conditions: at 1 µM.
Assay [12] has as its target Rho-associated protein kinase 2 (Homo sapiens) (UniProt O75116). The settings on record: at 0.1 µM.
Assay [13] shares this target. The settings on record: at 1 µM.
The target in assay [14] is Ribosomal protein S6 kinase alpha-1 (Homo sapiens) (UniProt Q15418). As to conditions: at 0.1 µM.
For assay [15] the target is unchanged. The settings on record: at 1 µM.
The target of assay [16] is Ribosomal protein S6 kinase alpha-3 (Homo sapiens) (UniProt P51812). The settings on record: at 0.1 µM.
For assay [17] the target is unchanged. The settings on record: at 1 µM.
In assay [18] the target is Ribosomal protein S6 kinase alpha-2 (Homo sapiens) (UniProt Q15349). The settings on record: at 0.1 µM.
Assay [19] shares this target. As to conditions: at 1 µM.
Assay [20] deals with Ribosomal protein S6 kinase alpha-6 (Homo sapiens) (UniProt Q9UK32). The settings on record: at 0.1 µM.

This note sets out measurements from ChEMBL document CHEMBL1961873, “Compounds: GSK PKIS; Assays: Nanosyn kinase panel” (2012).

Sequence of Rho-associated protein kinase 1 (Homo sapiens) (Q13464 2-1354 limits assumed): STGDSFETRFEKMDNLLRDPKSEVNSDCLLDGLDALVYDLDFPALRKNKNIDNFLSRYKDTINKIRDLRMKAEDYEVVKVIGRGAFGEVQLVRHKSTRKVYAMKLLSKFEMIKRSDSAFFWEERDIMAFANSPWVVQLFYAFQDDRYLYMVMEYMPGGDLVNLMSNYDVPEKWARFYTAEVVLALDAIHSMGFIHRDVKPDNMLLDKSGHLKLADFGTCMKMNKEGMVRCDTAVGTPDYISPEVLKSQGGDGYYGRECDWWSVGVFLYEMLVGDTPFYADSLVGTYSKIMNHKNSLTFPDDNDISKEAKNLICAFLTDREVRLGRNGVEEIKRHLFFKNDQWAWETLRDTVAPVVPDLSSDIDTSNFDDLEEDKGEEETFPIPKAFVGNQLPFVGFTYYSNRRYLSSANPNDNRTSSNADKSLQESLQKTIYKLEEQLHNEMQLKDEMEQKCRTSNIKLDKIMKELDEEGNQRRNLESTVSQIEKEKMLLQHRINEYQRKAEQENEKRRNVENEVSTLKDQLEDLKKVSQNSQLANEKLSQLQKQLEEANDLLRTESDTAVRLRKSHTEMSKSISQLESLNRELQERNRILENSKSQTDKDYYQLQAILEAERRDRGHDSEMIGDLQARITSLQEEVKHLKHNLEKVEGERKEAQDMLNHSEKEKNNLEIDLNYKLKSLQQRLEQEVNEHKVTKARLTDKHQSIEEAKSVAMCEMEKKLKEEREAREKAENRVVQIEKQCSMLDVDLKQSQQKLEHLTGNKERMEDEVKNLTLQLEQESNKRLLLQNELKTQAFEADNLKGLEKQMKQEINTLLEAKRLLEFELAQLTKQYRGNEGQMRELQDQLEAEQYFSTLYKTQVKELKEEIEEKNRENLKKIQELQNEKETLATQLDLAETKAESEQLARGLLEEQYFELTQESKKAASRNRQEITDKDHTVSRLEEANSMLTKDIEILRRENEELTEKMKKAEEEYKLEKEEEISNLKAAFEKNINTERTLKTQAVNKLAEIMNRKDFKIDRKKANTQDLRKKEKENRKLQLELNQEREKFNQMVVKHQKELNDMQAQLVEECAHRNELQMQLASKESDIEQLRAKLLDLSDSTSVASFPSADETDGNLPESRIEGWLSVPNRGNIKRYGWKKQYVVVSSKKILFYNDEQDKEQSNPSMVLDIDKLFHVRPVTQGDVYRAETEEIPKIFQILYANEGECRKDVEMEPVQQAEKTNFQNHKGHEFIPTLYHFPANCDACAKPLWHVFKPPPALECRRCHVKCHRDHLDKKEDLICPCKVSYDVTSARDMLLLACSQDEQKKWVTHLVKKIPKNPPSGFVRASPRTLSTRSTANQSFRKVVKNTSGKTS
Sequence of Ribosomal protein S6 kinase alpha-1 (Homo sapiens) (Q15418 whole entry): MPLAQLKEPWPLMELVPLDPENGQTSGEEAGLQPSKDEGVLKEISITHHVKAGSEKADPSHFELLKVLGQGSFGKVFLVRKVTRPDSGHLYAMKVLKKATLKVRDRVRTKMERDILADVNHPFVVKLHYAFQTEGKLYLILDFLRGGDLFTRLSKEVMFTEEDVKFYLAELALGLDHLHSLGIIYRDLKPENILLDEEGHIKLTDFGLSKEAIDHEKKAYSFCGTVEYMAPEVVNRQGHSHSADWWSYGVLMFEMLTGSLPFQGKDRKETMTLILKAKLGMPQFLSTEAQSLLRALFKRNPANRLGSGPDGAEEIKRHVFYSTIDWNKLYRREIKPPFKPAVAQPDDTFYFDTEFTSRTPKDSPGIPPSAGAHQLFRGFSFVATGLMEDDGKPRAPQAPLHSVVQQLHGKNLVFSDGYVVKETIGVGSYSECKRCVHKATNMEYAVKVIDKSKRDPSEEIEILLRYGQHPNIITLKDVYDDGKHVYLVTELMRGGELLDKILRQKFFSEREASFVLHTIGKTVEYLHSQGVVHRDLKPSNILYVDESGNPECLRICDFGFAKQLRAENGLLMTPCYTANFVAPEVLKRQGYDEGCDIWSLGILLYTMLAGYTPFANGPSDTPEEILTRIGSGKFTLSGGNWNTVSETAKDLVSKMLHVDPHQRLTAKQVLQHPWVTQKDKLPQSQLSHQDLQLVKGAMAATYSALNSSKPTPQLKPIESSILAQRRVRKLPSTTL
Sequence of Ribosomal protein S6 kinase alpha-3 (Homo sapiens) (P51812 whole entry): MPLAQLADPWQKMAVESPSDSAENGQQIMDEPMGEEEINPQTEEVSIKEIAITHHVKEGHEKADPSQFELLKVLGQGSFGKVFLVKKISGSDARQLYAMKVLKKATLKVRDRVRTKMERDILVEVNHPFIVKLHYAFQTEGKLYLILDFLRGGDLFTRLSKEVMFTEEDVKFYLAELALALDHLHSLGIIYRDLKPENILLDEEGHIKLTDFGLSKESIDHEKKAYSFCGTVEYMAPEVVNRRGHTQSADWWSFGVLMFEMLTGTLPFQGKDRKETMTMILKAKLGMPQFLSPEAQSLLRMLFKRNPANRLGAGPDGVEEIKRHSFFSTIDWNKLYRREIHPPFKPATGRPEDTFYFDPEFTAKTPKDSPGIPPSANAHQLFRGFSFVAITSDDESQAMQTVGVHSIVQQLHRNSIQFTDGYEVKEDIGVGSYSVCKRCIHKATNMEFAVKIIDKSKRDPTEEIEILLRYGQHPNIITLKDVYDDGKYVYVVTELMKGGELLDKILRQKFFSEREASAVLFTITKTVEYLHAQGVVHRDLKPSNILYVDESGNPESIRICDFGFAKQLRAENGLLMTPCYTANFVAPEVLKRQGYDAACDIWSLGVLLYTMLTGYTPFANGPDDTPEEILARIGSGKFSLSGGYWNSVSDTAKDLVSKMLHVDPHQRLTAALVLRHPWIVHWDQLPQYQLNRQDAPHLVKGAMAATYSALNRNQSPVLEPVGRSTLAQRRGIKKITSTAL
Sequence of Ribosomal protein S6 kinase alpha-6 (Homo sapiens) (Q9UK32 whole entry): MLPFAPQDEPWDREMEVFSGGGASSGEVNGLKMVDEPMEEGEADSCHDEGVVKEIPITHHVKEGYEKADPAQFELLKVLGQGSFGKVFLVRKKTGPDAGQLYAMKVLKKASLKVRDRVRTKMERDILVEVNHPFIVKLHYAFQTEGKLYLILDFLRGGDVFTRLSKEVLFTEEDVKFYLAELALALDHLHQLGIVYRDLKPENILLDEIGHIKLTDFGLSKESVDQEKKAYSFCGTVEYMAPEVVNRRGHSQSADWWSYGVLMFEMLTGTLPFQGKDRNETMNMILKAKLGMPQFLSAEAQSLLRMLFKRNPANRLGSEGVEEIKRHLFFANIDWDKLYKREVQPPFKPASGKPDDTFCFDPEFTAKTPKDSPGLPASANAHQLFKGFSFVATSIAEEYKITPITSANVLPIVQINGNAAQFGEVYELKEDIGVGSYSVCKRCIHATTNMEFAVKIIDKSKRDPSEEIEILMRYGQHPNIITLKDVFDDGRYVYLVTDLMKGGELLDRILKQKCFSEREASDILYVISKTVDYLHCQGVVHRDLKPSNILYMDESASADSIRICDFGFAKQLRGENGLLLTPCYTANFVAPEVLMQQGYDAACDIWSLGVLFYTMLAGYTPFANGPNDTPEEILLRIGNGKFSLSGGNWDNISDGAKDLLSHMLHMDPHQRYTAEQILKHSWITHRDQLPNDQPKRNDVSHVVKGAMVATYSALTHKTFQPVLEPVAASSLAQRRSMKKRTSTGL
Sequence of Rho-associated protein kinase 2 (Homo sapiens) (O75116 whole entry, looked up): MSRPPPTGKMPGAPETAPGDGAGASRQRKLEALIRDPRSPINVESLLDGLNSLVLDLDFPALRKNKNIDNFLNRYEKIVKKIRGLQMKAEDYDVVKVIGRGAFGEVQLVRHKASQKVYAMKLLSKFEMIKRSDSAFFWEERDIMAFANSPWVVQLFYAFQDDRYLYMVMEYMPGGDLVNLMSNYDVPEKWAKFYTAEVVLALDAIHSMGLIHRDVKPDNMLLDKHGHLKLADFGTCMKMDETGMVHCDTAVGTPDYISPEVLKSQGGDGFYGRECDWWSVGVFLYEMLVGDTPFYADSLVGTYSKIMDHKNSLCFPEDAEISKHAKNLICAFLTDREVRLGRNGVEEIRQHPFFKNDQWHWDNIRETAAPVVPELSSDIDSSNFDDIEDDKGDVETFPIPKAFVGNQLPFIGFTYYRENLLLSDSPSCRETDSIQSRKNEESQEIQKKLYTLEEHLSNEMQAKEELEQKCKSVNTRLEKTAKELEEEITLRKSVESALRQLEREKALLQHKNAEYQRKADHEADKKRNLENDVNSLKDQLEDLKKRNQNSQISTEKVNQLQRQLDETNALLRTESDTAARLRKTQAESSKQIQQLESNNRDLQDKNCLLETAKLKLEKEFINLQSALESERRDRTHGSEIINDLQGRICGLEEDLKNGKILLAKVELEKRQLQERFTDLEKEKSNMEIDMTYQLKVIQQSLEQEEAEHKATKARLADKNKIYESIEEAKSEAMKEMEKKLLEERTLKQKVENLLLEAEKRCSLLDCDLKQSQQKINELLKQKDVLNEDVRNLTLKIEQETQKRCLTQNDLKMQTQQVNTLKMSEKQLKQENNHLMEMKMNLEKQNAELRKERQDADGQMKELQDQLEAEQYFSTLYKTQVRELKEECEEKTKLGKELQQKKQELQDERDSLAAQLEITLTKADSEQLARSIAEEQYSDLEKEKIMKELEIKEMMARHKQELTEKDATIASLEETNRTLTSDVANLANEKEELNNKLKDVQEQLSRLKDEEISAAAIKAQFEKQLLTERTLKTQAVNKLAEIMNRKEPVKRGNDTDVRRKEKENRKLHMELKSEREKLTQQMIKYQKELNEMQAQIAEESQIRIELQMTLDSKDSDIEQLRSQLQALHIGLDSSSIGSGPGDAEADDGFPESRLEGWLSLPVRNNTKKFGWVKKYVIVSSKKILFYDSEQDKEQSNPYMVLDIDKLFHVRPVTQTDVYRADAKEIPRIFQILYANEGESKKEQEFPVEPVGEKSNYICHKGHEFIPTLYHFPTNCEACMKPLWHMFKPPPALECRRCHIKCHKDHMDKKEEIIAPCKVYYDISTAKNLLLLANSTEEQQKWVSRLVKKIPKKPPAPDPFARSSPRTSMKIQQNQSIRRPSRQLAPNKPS

With `Fc1cccc(COc2ccc(Nc3ncncc3C#Cc3ccccc3)cc2Cl)c1`, the inhibition in [1] came to 6.54%; in assay [2], 6.12%; in assay [3], 5.73%; in assay [4], 3.8%; in [5] it was 4.39%; in assay [6], 3.39%. Further, the inhibition in assay [7] stood at 3.87%; in assay [8] it was 2.56%; in assay [9], 5.39%; in [10], 1.15%; in assay [11], 1.47%; in assay [12] it was 3.76%. For the same compound, the inhibition in assay [13] was 7.12%; in [14] it was 3.37%; in assay [15], 6.51%; in assay [16] it was 1.92%; in assay [17], 4.01%; in assay [18], 3.21%. The inhibition in [19] was 2.81%; in assay [20] it was 1.21%.
For `CCOc1ccc2c(-c3ccnc(Nc4cc(OC)cc(C(F)(F)F)c4)n3)cnn2n1`, the inhibition in assay [1] is 0.81%; in [2] it was -0.03%; in assay [3] it was 1.2%; in assay [4], 0.85%; in [5], 7.21%; in assay [6] it was 0.36%. The inhibition was 2.15% in assay [7]; 0.62% in assay [8]; 0.2% in assay [9]; -0.28% in [10]; -0.21% in [11]; 0.14% in assay [12]. The inhibition is -0.36% in [13]; -0.43% in assay [14]; -1.47% in [15]; -0.09% in [16]; -1.49% in [17]; 0.44% in [18]. In addition, the inhibition in assay [19] is 0.33%; in assay [20], 1.36%.
Take `NS(=O)(=O)c1ccc(N/N=C2\C(=O)Nc3cccc(CCc4ccncc4)c32)cc1`: the inhibition in assay [1] is 0.82%; in assay [2], 0.3%; in assay [3] it was 0.91%; in [4], 0.22%; in assay [5], -0.46%; in assay [6], -0.44%. Also, the inhibition in assay [7] is -0.5%; in assay [8] it was 0.12%; in assay [9], 0.09%; in [10], 0.65%; in [11], 1.51%; in assay [12], 0.96%. The inhibition in [13] was 1.68%; in [14] it was 2.2%; in assay [15], 1.84%; in assay [16] it was 2.02%; in assay [17], 2.03%; in [18], 2.79%. The inhibition in assay [19] turned out to be 7.37%; in [20], 3.11%.
